# Out of some 300,000 compounds screened, about 22,000 (7.3%) were called active. Another 2% or so got no clear call; they are omitted. Rule as the data show it: active = activity score below about -60%; inconclusive = mostly about -28% to -61%; inactive = positive scores. This excerpt belongs to a sample that is enriched for actives.
# Assay: Activators via SNCA 5'UTR binding, MLPCN (AID 1814)
# Details: alpha-synuclein 5'UTR reporter, activators screen; stronger effect = lower value; tested at 7.5 µM
row,Structure (SMILES),activity score
1,c1cc2c(cc1[C@H]1OC[C@H]3[C@@H]1CO[C@@H]3c1ccc3c(c1)OCO3)OCO2,72.8% (inactive)
2,C/C(=N/O)c1ccc2ccc3ccccc3c2c1,-104% (active)
3,CCOc1ccc(-c2cc(C)[n+](CCN(CC)CC)c(-c3ccc(OCC)cc3)c2)cc1,95.2% (inactive)
4,CCCCCCCCCCCCn1ccc(=N)cc1,104% (inactive)
5,CN(C)C(=O)Oc1ccc2c(c1)O/C(=C\c1ccccc1)C2=O,-101% (active)
6,N#CC1=C(N)Oc2c(c(=O)oc3ccccc23)C1c1ccccc1OC(=O)c1cccs1 (stereo not given),-63% (active)
7,COc1cccc(-c2nc3ccc(N4CCN(C)CC4)cc3[nH]2)c1,68.9% (inactive)
8,Cc1nc2ccc(N3CCN(C)CC3)cc2nc1C,-72% (active)
9,O=C1NC(=O)N(CCc2ccc(F)cc2)C(=O)/C1=C/C=C/c1ccccc1,-115% (active)
10,O=Cc1cn(Cc2ccc(F)cc2Cl)c2ccccc12,61.1% (inactive)
11,c1ccc2sc(C3CCCNC3)nc2c1 (stereo not given),-63% (active)
12,O=C(Nc1cccc2ccccc12)N1CCC2(CC1)OCCO2,-71.1% (active)
13,CC(C)(C)c1ccc(OC(=O)N2CCCCC2)cc1,-192% (active)
14,CCCCCn1c(=O)c(C(=O)Nc2c(C)n(C)n(-c3ccccc3)c2=O)c(O)c2ccccc21,-108% (active)
15,CN(C)CC1Oc2ccccc2OC1(O)c1ccccc1 (stereo not given),-101% (active)

# From PubChem BioAssay AID1814 (Broad Institute, 2009)
